In PubChem BioAssay AID720514 (Broad Institute, 2013):
Screen size: about 2,100 compounds; about 300 (14%) were called active. Roughly 2% stayed inconclusive and do not appear here.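 The calls were made as follows: active = every replicate test run called active, with the signal falling and half-maximal concentration within twice the top valid dose; inconclusive = the replicate test runs disagree in their calls; inactive = every test run inactive, including effects in the opposite direction.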 These entries were drawn from the full list. Measured potencies and affinities stand elsewhere.

Experiment: inhibitors of PGC1a acetylation in cells, dose response, cell-based, cherry-picked samples (AID 720514);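 also: 0% = neutral control wells and -100% = positive control wells; actives lower the acetylation signal so they count as inhibitors of PGC1a acetylation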
Details: U2OS PGC1a acetylation, AlphaLISA, overnight; series mostly up to 19.5 µM; activity change, negative = inhibition: at the top concentration

SMILES | activity change, negative = inhibition
COc1cccc(C(=O)c2c[nH]c(C(=O)NCc3cccnc3)c2)c1 | 269% (inactive)
CCN(CC)S(=O)(=O)c1c(Br)cc(C)cc1Br | 56.1% (inactive)
CCN(CC)c1ccc(N)cc1S(=O)(=O)Nc1ccccc1OC | 63.3% (inactive)
O=C(C(Cc1ccccc1)n1cccc1)N1CCN(c2ccccc2)CC1 (stereo not given) | 156% (inactive)
O=C(c1ccccc1)c1nn(-c2ccc(Cl)cc2)c(=O)cc1C(F)(F)F | 57% [at 10 µM] (inactive)
CCn1c(=S)[nH]c2cc(S(=O)(=O)N3CCCCC3)ccc21 | 144% (inactive)
C[C@@H]1CN([C@H](C)CO)C(=O)c2cccc(NC(=O)c3ccc(-c4nccs4)cc3)c2O[C@@H]1CN(C)Cc1ccc(C(=O)Nc2ccccc2N)cc1 | 114% (inactive)
CC(C)C#Cc1ccc([C@@H]2[C@H](CO)N3C(=O)CN(C(=O)NC4CCCC4)C[C@@H]23)cc1 | 23.8% (inactive)
CC1(C)OC(C)(C)/C(=C\c2ccc(OCC(N)=O)cc2)C1=O | 57% [at 10 µM] (inactive)
COc1ccc(S(=O)(=O)N(Cc2ccccc2)Cc2nc(-c3ccccc3)no2)cc1 | 68.8% (inactive)
Cc1c(OCc2ccc(C(=O)O)cc2)ccc2c(-c3ccccc3)cc(=O)oc12 | 43.5% (inactive)
C[C@H](CO)N1C[C@H](C)[C@@H](CN(C)S(=O)(=O)c2ccccc2)OCCCC[C@H](C)Oc2ccc(NC(=O)Nc3cccc4ccccc34)cc2C1=O | 48.3% [at 21 µM] (inactive)
CC(C)NC(=O)N(C)C[C@H]1OCCCC[C@@H](C)Oc2ccc(NC(=O)Cc3ccccc3)cc2C(=O)N([C@@H](C)CO)C[C@H]1C | 45.8% (inactive)
CC(C)NC(=O)Nc1ccc2c(c1)C(=O)N([C@@H](C)CO)C[C@@H](C)[C@@H](CN(C)S(=O)(=O)c1ccccc1)OCCCC[C@H](C)O2 | 43.1% (inactive)
C[C@@H]1CN([C@H](C)CO)C(=O)c2cc(N(C)C)ccc2O[C@@H](C)CCCCO[C@H]1CN(C)C(=O)Nc1ccccc1 | 69% (inactive)
COCCOC(=O)N1C(=O)[C@@]2(c3ccccc31)[C@H](c1ccccc1OCCO)N1[C@H](c3ccccc3)[C@H](c3ccccc3)OC(=O)[C@H]1[C@@H]2C(=O)N1CCCCCCC1 | 29.6% (inactive)
c1ccc(-c2c(-c3ccccc3)n(Cc3ccco3)c3ncnc(NCCCn4ccnc4)c23)cc1 | 228% (inactive)
O=C(CSc1nc2c(sc3ccccc32)c(=O)n1CCc1ccccc1)NCc1ccco1 | 44.7% (inactive)
C=CCn1c(SCC(=O)NC(=O)NCc2ccco2)nc2sc(CC)cc2c1=O | 35.5% (inactive)
CCOC(=O)c1ccc(NC(=O)Nc2ccc(F)cc2)cc1 | 34.3% (inactive)
Cc1cc(Nc2cccc(Cl)c2)c2ccccc2n1 | 75.5% (inactive)
CC(=O)Nc1ccc(Nc2ncnc3c2cnn3-c2ccc(C)cc2C)cc1 | 105% (inactive)
Cc1cc(C)c(S(=O)(=O)Nc2ccccc2-c2ccccc2)c(C)c1 | 96.5% (inactive)

SMILES | activity change, negative = inhibition
COc1ccccc1-c1ccc2c(c1)O[C@@H](CN(C)Cc1ccc3c(c1)OCO3)[C@@H](C)CN([C@@H](C)CO)S2(=O)=O | 65.4% (inactive)
COC(=O)c1ccc(NC(=O)C23CC4CC(C2)CC(n2cnc(Cl)n2)(C4)C3)cc1 | 81.3% (inactive)
CCOc1ccc(N2C(=O)CC(Cc3ccc(Br)cc3)C2=O)cc1 (stereo not given) | 46.2% (inactive)
CCOc1ccc(S(=O)(=O)N2c3ccccc3CC2C)cc1 (stereo not given) | 52.3% (inactive)
CCCCN=C1NC(=O)C(CC(=O)Nc2ccc(Cl)cc2)S1 (stereo not given) | 77.7% (inactive)
O=C(Cc1ccccc1)N1CCN(C(=O)c2cccs2)CC1 | 74.4% (inactive)
CCN1CCN(c2cc(C)c3cc(NC(=O)c4ccc(Br)o4)ccc3n2)CC1 | 39.5% (inactive)
CCN1CCN(c2ncc(C(=O)Nc3cc(Cl)ccc3OC)c3ccccc23)CC1 | 52.8% [at 10 µM] (inactive)
C[C@H]1CN([C@@H](C)CO)C(=O)c2cccc(NS(=O)(=O)c3ccc(F)cc3)c2O[C@H]1CN(C)Cc1ccc(C(F)(F)F)cc1 | 70.5% (inactive)
COc1ccc(S(=O)(=O)N(C)C[C@@H]2Oc3cc(C#CC4CC4)ccc3S(=O)(=O)N([C@H](C)CO)C[C@@H]2C)cc1 | 43% (inactive)
COc1ccc(S(=O)(=O)N(C)C[C@@H]2Oc3cc(C#CC4CC4)ccc3S(=O)(=O)N([C@@H](C)CO)C[C@@H]2C)cc1 | 51.9% (inactive)
CCCCC(=O)Nc1ccc(NC(=O)c2cccs2)cn1 | 38.6% (inactive)
OCCNc1nc(N2CCCCC2)nc2ccccc12 | 45.5% (inactive)
O=[N+]([O-])c1cc(-c2nnc(Nc3ccc(O)cc3)c3ccccc23)ccc1N1CCOCC1 | 90.6% (inactive)
Cc1ccc(-c2nnc(Nc3ccc4c(c3)OCO4)c3ccccc23)cc1S(=O)(=O)NCCO | 76.8% (inactive)
Cc1ccc2c(CN(Cc3ccccc3)Cc3ccccc3)cc(=O)oc2c1 | 38.4% (inactive)
COCCNC(=O)c1ccc(C)cc1C | 24.6% (inactive)
COc1ccc(S(=O)(=O)N2CC[C@@H]3[C@H](CO)Nc4ccc(-c5ccccc5F)cc4[C@@H]32)cc1 | 68.9% [at 21 µM] (inactive)
Cc1ccc(S(=O)(=O)N(Cc2ccc(F)cc2)Cc2ccco2)cc1 | 84.4% (inactive)
CCOc1ccc(Nc2oc(-c3ccc(Cl)cc3)nc2C#N)cc1 | 58% [at 10 µM] (inactive)
COCC(=O)Nc1ccc2c(c1)OC[C@@H](C)N(CCc1ccccc1)C[C@H](C)[C@H](OC)CN(C)C2=O | 51.7% (inactive)
CO[C@@H]1CN(C)C(=O)c2cc(NC(=O)c3ccc4c(c3)OCO4)ccc2OC[C@@H](C)N(CC2CC2)C[C@H]1C | 17.3% [at 21 µM] (inactive)
COc1ccc(S(=O)(=O)N(C)C[C@@H]2Oc3ccc(NC(=O)CCN4CCOCC4)cc3C(=O)N([C@H](C)CO)C[C@H]2C)cc1 | 22.6% (inactive)

SMILES | activity change, negative = inhibition
COC(=O)c1c(NC(=O)COC(=O)[C@@H](NS(=O)(=O)c2ccccc2)C(C)C)sc2c1CCC2 | 67.1% (inactive)
Cc1cc(Nc2ccccc2)cc(=O)n1C | 16.7% (inactive)
CCN(CC)CCOc1ccc(/C(=C(\Cl)c2ccccc2)c2ccccc2)cc1 | 61.5% [at 10 µM] (inactive)
COc1ccc(CN(CCC(C)C)S(=O)(=O)c2ccccc2Br)cc1 | 127% (inactive)
O=C(NC1CCCCC1)c1cccnc1C(=O)O | 37.9% (inactive)
Nc1nnc(SCC(=O)NC2CCCCC2)n1-c1ccccc1 | 11.5% (inactive)
Cc1ccccc1Cn1cc(NC(=O)c2cc(-c3cccs3)on2)cn1 | 81% (inactive)
Cc1cc2cc3c(cc2nc1SCC(=O)OC(C)C)OCCO3 | 60.8% (inactive)
Cc1cccc(-c2ccc3[nH]c4c(c3c2)CCN2C[C@@H]([C@H](C)O)[C@@H](N(C)C(=O)NC3CCCCC3)C[C@@H]42)c1 | 56.9% (inactive)
O=C(Nc1ccc(-c2noc(CCc3ccccc3)n2)cc1)c1cccnc1 | 407% (inactive)
COC(=O)c1ccc2[nH]c3cccc(/C(=C/c4ccccc4)c4ccccc4)c3c2c1 | 55% (inactive)
O=C(Nc1cnc2ccccc2c1)c1cccnc1 | 156% [at 5 µM] (inactive)
COc1ccc(Br)cc1CNc1ccccc1 | 103% (inactive)
CCn1c(SCC(=O)Nc2ccc(NC(=O)c3ccco3)cc2)nnc1-c1cccs1 | 162% [at 10 µM] (inactive)
Cc1cc(C)n2c(SCC(=O)NCc3ccco3)nnc2n1 | 22.2% (inactive)
NC(=O)Cc1ccc2c(c1)[nH]c1ccccc12 | 177% (inactive)
O=S(=O)(c1ccc(Cl)cc1)N1[C@@H]2CNC[C@H]1C2c1ccc(-c2cccc(F)c2)cc1 (stereo not given in full) | 115% [at 21 µM] (inactive)
Cc1ccc(S(=O)(=O)N2C[C@@H]3N[C@H](C2)[C@@H]3c2ccc(-c3cccc(C)c3)cc2)cc1 | 23.7% (inactive)
Cc1ccccc1-c1ccc(C2[C@@H]3CN(S(=O)(=O)c4ccccc4C)C[C@H]2N3)cc1 (stereo not given in full) | 50.7% (inactive)
COc1ccccc1-c1ccc(C2[C@@H]3CN(S(=O)(=O)c4ccc(C)cc4)C[C@H]2N3)cc1 (stereo not given in full) | 43.6% [at 21 µM] (inactive)
Fc1ccc(CN(Cc2ccccc2)C(c2cccs2)c2nnnn2C2CCCCC2)cc1 (stereo not given) | 48.1% (inactive)
O=C(NCc1ccc(Cl)cc1)C1CCC(CNc2c(N3CCCC3)c(=O)c2=O)CC1 (stereo not given) | 45.9% (inactive)
Cc1cccc(Oc2nccc(C(F)(F)F)c2C(=O)Nc2ccc(F)cc2F)c1 | 48.5% (inactive)

SMILES | activity change, negative = inhibition
c1coc(CN(Cc2cccs2)Cc2nnnn2C2CCCCC2)c1 | 72.5% (inactive)
C[C@@H](c1ccccc1)N1Cc2ccccc2Oc2cc(Br)ccc2S1(=O)=O | 51% (inactive)
C=C[C@H]1C(C(=O)OCC)=CC[C@@H](c2ccccc2)N1S(=O)(=O)c1ccc(C)cc1 | 85.6% (inactive)
CCOC(=O)C1=CC[C@@H](c2ccc(F)cc2)N(S(=O)(=O)c2ccc(C)cc2)[C@H]1c1ccccc1 | 95.3% [at 10 µM] (inactive)
O=C(Nc1cccnc1)c1ccc(Oc2ccccc2)cc1 | 239% (inactive)
Nc1ccc(N2CCCCC2)cc1N1CCCCC1 | 111% (inactive)
O=C(Nc1cccnc1)c1ccc(Br)s1 | 197% [at 5 µM] (inactive)
Cc1ccc2[nH]c(=O)c(CN(Cc3ccc4c(c3)OCO4)Cc3nnnn3C3CCCC3)cc2c1 | 32.4% (inactive)
O=C(Nc1ccc(F)cc1)N1CC(=O)N2[C@@H](CO)[C@H](c3ccc(Br)cc3)[C@@H]2C1 | 29% [at 21 µM] (inactive)
CC(C)CC#Cc1ccc([C@@H]2[C@H](CO)N3CCCCN(S(=O)(=O)Cc4ccccc4)C[C@@H]23)cc1 | 35.4% [at 5 µM] (inactive)
O=C(c1ccc(F)cc1)N1CC(=O)N2[C@H](CO)[C@@H](c3ccc(C#CCC4CCCC4)cc3)[C@@H]2C1 | 14.4% [at 21 µM] (inactive)
Cc1cccc(OC2(c3ccccc3)OC(=O)c3ccccc32)c1C (stereo not given) | 90.7% (inactive)
O=C(COc1cccnc1[N+](=O)[O-])NCCc1ccc(Cl)cc1 | 38.7% (inactive)
COc1cccc(-c2ccc(C3[C@@H]4CN(S(=O)(=O)c5cccc(OC)c5)C[C@H]3N4)cc2)c1 (stereo not given in full) | 64.4% (inactive)
COc1ccccc1-c1ccc(C2[C@@H]3CN(Cc4cccc(F)c4)C[C@H]2N3)cc1 (stereo not given in full) | 55.2% (inactive)
N#Cc1ccccc1S(=O)(=O)N1CCN(Cc2cc3c(cc2Br)OCCO3)CC1 | 120% (inactive)
CC(C)(C)c1ccc(NC(=O)N2CCCN(c3ccc([N+](=O)[O-])cn3)CC2)cc1 | 187% (inactive)
Cc1ccc(O)c(C(=O)c2cnc3c(c2)CN(CCC(C)C)C(=O)N3)c1 | 53.6% (inactive)
COc1ccc(Cc2nc(-c3ccc(NC(=O)c4cccnc4)cc3)no2)cc1 | 207% (inactive)
C=CCn1c(=NC(=O)c2ccc(S(=O)(=O)N3CCCC3)cc2)sc2cc(NC(C)=O)ccc21 | 44.8% (inactive)
CCOCCn1c(CN(Cc2ccccc2)Cc2ccccc2)nc2c1c(=O)[nH]c(=O)n2C | 53.2% (inactive)
